Measurements: the supplement of paper PMC6555819

What was measured:
Assay in all cases: PBM binding z-score (relative to random genomic background probes); higher = stronger binding; sequences stand for … in GC…GCGATTGACAGCGTAGAATGAAGG
[1] = system: RARb homodimer (NR concentration 270 nM)
Method in brief: (§1)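 Each nuclear receptor dimer, without ligand, was incubated for 1 h on custom Agilent 4×180K protein-binding microarrays. Binding was detected with antibodies against each partner (one per run), and scanned fluorescence was regression-normalized. The binding z-scores are referenced to random human genomic background probes.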

[2] = system: RARg:RXRa (NR concentration 270 nM, RXRa partner concentration 90 nM)
Method in brief: as §1

[3] = system: RARg homodimer (NR concentration 270 nM)
Method in brief: as §1

[4] = system: RXRa DBDmut IVT, anti-RXR (DBD mutation: RXRa K156A/R161A, NR concentration 90 nM)
Method in brief: as §1

[5] = system: RXRa homodimer (NR concentration 180 nM)
Method in brief: as §1

[6] = system: THRa:RXRa (NR concentration 90 nM, RXRa partner concentration 90 nM)
Method in brief: as §1

[7] = system: THRa homodimer (NR concentration 90 nM)
Method in brief: as §1

[8] = system: VDR homodimer (NR concentration 270 nM)
Method in brief: as §1

Sequence	PBM binding z-score [1]	PBM binding z-score [2]	PBM binding z-score [3]	PBM binding z-score [4]	PBM binding z-score [5]	PBM binding z-score [6]	PBM binding z-score [7]	PBM binding z-score [8]
CAAACTAGGACACAGAGGTCAAAGTCCGTGCGTA	4.68	5.54	5.17	2.31	6.42	4.36	2.5	5.25
CCTCGGAGGACAACAGAAGGTCAGAGCTGCCAGA	3.55	3.3	3.27	0.274	1.54	2.36	0.481	0.506
CCTTACGGGGCACGAGGTTATAGCACGACGAGCG	1.27	2.07	1.74	-0.444	1.92	1.48	0.0456	0.346
TCTTGCAGATCAGCAGGTTAAGAAAGCTGGCCAA	-0.126	-0.0186	-0.618	-0.0927	0.33	0.0241	-0.879	-0.987
ATCTCTAGGTAACAAGTTCAGTCAAAGAGAGGAC	1.92	1.45	1.43	1.09	0.866	1.62	1.12	2.65
GATACAGAGTCAAGGCCAGAGTACGCGTATTGAT	0.0594	0.0796	0.345	-0.102	0.116	0.0889	-0.438	-0.0653
ATCGAAAGGTCTAGGTGAGTATAGAGAAAGGGAA	1.12	1.23	1.3	0.133	0.532	0.835	0.338	-0.115
CCTTACGCGTCACGAGGTTATAGCACGACGAGCG	0.644	0.881	0.604	0.705	1.38	1.51	0.967	0.734
CCGGCTGGGGCAAGGTTACCATAACGCACAGCCA	1.41	1.14	1.27	-1.12	1.14	1.03	-0.0935	-0.883
TCGATTAGTTGATTAGGGCAACCGAAACAGCGGA	0.521	0.102	0.329	0.535	0.0192	0.565	0.154	-0.306
GCTGCTAGGTCAACTGATGGTTAGCTAAAGCTCG	3.25	4.51	5.52	1.85	2.81	2.94	0.862	-0.316
CCTAGCAGTCCAGGGTCACTCAAGCATTTCGCTT	2.5	2.77	2.03	1.07	3.27	2.95	1.64	1.7
CCGACTGGGGCAGAAAGGTTATCATACCATCCGG	1.91	1.48	1	-0.376	1.67	0.759	-0.293	-0.196
GGACCGAGGGCAAGTTGATAGCAGAGTTTGATGG	1.43	1.78	2.07	2.06	0.783	0.968	-0.0674	1.67
CCTTCTAGGTCATGGTCAGCTAATCTACAGTATG	3.46	4.02	5.08	2.02	3.37	3.45	2.5	0.794
ATGGAAAGGTCGAAGGTGAGTATACCCACCCGAA	2.68	4.21	3.87	0.318	4.97	2.3	0.00488	0.714
CTCGAAAGGTCGGTTGAGGGGAGTATACGGATAA	1.86	2.44	2.58	0.704	2.14	4	-0.23	0.528
TCAAGTTGGTCAAAGGTCACACACTCGAAATGCG	5.19	7.2	6.47	2.15	8.37	4.16	1.86	2.4
CCTCGGAGGACAGAAGGTCAGCGCTGTCCGCTTT	4.09	4.02	3.84	0.468	2.54	2.57	-0.027	0.0447

Sequence	PBM binding z-score [1]	PBM binding z-score [2]	PBM binding z-score [3]	PBM binding z-score [4]	PBM binding z-score [5]	PBM binding z-score [6]	PBM binding z-score [7]	PBM binding z-score [8]
CTACCAAGGTGAACAAGGTCGTTGTTTACTATTC	1.97	1.78	1.27	1.63	1.9	3.23	1.76	2.16
TCGAGTATGTTAGTCGGGGCATTCAGCCAACATA	-0.183	-0.172	-0.574	0.723	-0.06	0.102	-0.431	0.226
AGAATGCGGTTATACGTAGATCAGGGAAGAAAGT	-0.25	0.0152	-0.0583	-0.501	0.067	-0.31	-0.634	-0.661
AGAACGAGGGCAATGAGTTGGTAGCACGGGTGGC	0.799	0.857	1.09	1.47	0.619	0.555	-0.125	1.98
CGTCCAAGGTCAGCACGTCAGTGAAAGCGACGTG	4	5.13	5.75	2.51	3.83	3.43	1.9	0.904
ATCGAAAGGTGGAGGTGAGTATAGAGAAAGGGAA	1.16	0.536	0.711	-0.665	0.164	0.67	0.48	0.297
CTCGAAAGGTCGTGCTCAGGTGAGGATACCAAAC	2.88	5.12	3.74	2.24	4.62	4.22	2.06	0.965
TCTGCTAGCTCAACGATGGTCAGCTAATCTGCTA	-0.694	-0.391	-0.546	0.109	-0.436	-0.558	-1.1	-0.902
GCGACCGGGGCATCAGCAGGTTACCATAACTTAA	1.37	2.27	1.64	-0.302	0.943	1.61	0.295	-0.185
ATCTCTAGGTAAGACTCAGTTCAGTTAAGAACGC	0.724	0.306	0.466	0.735	-0.175	1.44	0.728	1.6
ATCTCTAGGTAAAAGGTCAGTGAATCCCGAGGAT	4.43	4.54	4.74	0.227	4.83	3.34	0.855	0.867
CAGCCTAGGTCAGAGCCAGTATAGGAGGAACGTT	2.13	2.87	3.5	0.588	1.5	1.76	0.271	-0.348
ACTATTAGCTGACTTAGGGCAACCGATACGACGC	0.665	0.504	0.628	0.619	0.197	0.454	0.576	-0.00444
TCGAGTAGGTTAGTCGGGGCGTTCAGCCAACATA	-0.146	-0.702	-0.632	0.213	-0.538	0.808	-0.254	-0.484
GGATCGAGGGCATTCGAGTTGATAGCATGGCGAT	0.818	1.07	1.25	3.06	0.598	3.39	-0.117	3.49
TCGAGTAGGTTACTAATGGGGCATTCAGCTTTCT	0.14	0.367	0.0579	0.272	0.291	-0.11	-0.967	-0.245
ACAGACAGGTGATGAAGGTAACGCAGGCTATCAT	0.353	0.208	0.319	-0.195	0.253	0.435	-0.159	-0.267
ACAGGCAGGTGAGTGAAGGTAACTCAGCTGGACG	0.0493	-0.184	0.135	-0.851	0.135	1.31	-0.451	-0.884
GCTGCTAGGTCAACTGATGGTCAGCTATAGCTCG	3.72	5.34	5.69	1.79	3.41	3.03	1.11	-0.0243

Sequence	PBM binding z-score [1]	PBM binding z-score [2]	PBM binding z-score [3]	PBM binding z-score [4]	PBM binding z-score [5]	PBM binding z-score [6]	PBM binding z-score [7]	PBM binding z-score [8]
GGAACGAGGGCAAAGTTGATGGCATCTGTCGACG	1.32	2.05	1.74	2.62	1.97	1.55	-0.087	1.7
TCTTGTAGATCAATAGAGGCTAAGAAAGTGCGCT	-0.029	0.139	-0.0605	0.703	0.213	0.676	-0.939	-0.123
TTACCACGGTGAAGGTCGTTGATCCCTCTGTAGA	1.29	0.459	0.382	-0.000966	1.37	0.834	0.375	0.451
CCTATTAGTTGACCATAAGGGCAACCCAAGCTCG	2.32	1.44	1.19	0.764	0.835	2.07	1.53	1.28
CGTCCAAGGTCGGAGAGGTCAGTGAATGCCGAGT	4.01	4.23	4.66	2.06	3.74	3.34	1.31	3.93
TAGCCTAGGTCAGATCGGGCCAGTATTCGCTATA	2.1	2.86	3.71	-0.442	1.37	4.14	-0.138	-0.518
AGTCAAAGTTCCTCTAGGTAACGTAAGATATGCT	-0.0173	0.433	0.491	0.711	0.183	1.23	-0.0927	0.297
CTAACAAGGTGAACAAGGTCGTTGATTACTATTC	1.94	1.79	1.76	1.6	1.84	3.24	1.84	2.19
TCTTGTAGATCAGCAGGTGAAGAAAGCTGGCCAA	-0.153	-0.237	-0.356	0.475	0.184	0.0556	-0.332	-0.766
AGAATGAGGGTATACGTAGATCAGGGAAGAAAGT	0.451	0.26	0.277	0.799	0.262	0.252	0.0652	0.45
TCTGCTAAGTCAGTTGGTCAGCTAACGAGCTGCC	-0.3	-0.611	-0.521	-0.0698	-0.61	-0.628	-0.977	-0.941
TTACCAACGTGAGCTGAGGTCGTTGATCCAACTC	0.839	0.0093	-0.366	0.168	0.547	2.48	1.5	2.12
GCTAGCAGGCCATTTGGGTCACGCAATGACGGGC	2.27	1.79	1.75	-0.208	1.68	2.54	1.19	0.28
CTCGAACGGTCGTGCTCAGGTGAGTATACCAAAC	0.628	0.435	0.489	0.177	-0.088	1.4	0.536	-0.528
TAGCCTAGGTCATGCGGGCCAGTATTGTGTCGGC	3.12	3.74	4.11	0.382	2.52	3.05	1.08	0.379
CGTCCAAGCTCAATGCTAGGTCAGTGAAAGCATT	1.84	0.587	0.598	-0.0158	-0.025	1.09	0.344	-0.453
CCGACTGGGGCAAGGTTACCATCACGCACAGCCA	1.61	1.08	1.33	-0.402	1.18	1.22	0.274	-0.0347
CCGACTGGGGCAAGGTTTCCATAACGCACAGCCA	0.28	0.112	0.326	-0.561	-0.0639	-0.0993	-0.3	-0.47
CCTTACGGGTCAATGACAGGTTATAGCATTTGGA	3.12	5.64	4.22	1.9	4.58	2.59	-0.0254	1.18
